The panel holds about 83,000 compounds, 20% with a hit somewhere; the sample as a whole holds those more often.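 Assay: single dose, 48 h. Readout: percent growth (0 = no net growth; negative = cell death). Active: <10.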 A number with no mark means an inactive call. The source made the active and inactive calls.
Tests used:
Assay in all cases: NCI-60 one-dose screen, 48 h (100 = growth as untreated, 0 = no growth, -100 = all killed)
Details in all cases: 10 µM unless noted
NCI-H23 lung = tested on: NCI-H23 lung
NCI-H226 lung = tested on: NCI-H226 lung
NCI-H322M lung = tested on: NCI-H322M lung
HOP-62 NSCLC = tested on: HOP-62 NSCLC
NCI-H460 lung = tested on: NCI-H460 lung
A549/ATCC NSCLC = tested on: A549/ATCC NSCLC
786-0 renal = tested on: 786-0 renal
COLO 205 colon = tested on: COLO 205 colon
DU-145 prostate = tested on: DU-145 prostate
K-562 leukemia = tested on: K-562 leukemia
MALME-3M melanoma = tested on: MALME-3M melanoma
MDA-MB-231 breast = tested on: MDA-MB-231 breast
RXF 393 renal = tested on: RXF 393 renal
SF-268 CNS = tested on: SF-268 CNS
SF-295 CNS = tested on: SF-295 CNS
SF-539 CNS = tested on: SF-539 CNS
UACC-257 melanoma = tested on: UACC-257 melanoma
M14 melanoma = tested on: M14 melanoma
NCI-H522 lung = tested on: NCI-H522 lung

| SMILES | growth (NCI-H23 lung) | growth (NCI-H226 lung) | growth (NCI-H322M lung) | growth (HOP-62 NSCLC) | growth (NCI-H460 lung) | growth (A549/ATCC NSCLC) | growth (786-0 renal) | growth (COLO 205 colon) | growth (DU-145 prostate) | growth (K-562 leukemia) | growth (MALME-3M melanoma) | growth (MDA-MB-231 breast) | growth (RXF 393 renal) | growth (SF-268 CNS) | growth (SF-295 CNS) | growth (SF-539 CNS) | growth (UACC-257 melanoma) | growth (M14 melanoma) | growth (NCI-H522 lung) |
| --- | --- | --- | --- | --- | --- | --- | --- | --- | --- | --- | --- | --- | --- | --- | --- | --- | --- | --- | --- |
| CCCCCCCOc1cccc(/C=C2\N=C3SCCCN3C2=O)c1 | 97.3% | 93.7% | 101% | 108% | 103% | 91.8% | 92.5% | 92.9% | 94.5% | 90.4% | 139% | 87.7% | 116% | 103% | 93.8% | 111% | 114% | 102% |  |
| COc1cccc(-c2cc(-c3cccs3)c(C#N)c(=O)[nH]2)c1 | 98.9% | 110% | 108% | 108% | 102% | 102% | 94.1% | 111% | 108% | 102% | 110% | 106% | 117% | 104% | 102% | 101% | 115% | 105% |  |
| COc1ccccc1CNCCCN1C(=O)c2ccc3c4c(ccc(c24)C1=O)C(=O)N(CCCOCCCCOCCCN)C3=O | -67.6% (active) | -10.8% (active) | -12.1% (active) | 14% | -65.5% (active) | -33.8% (active) | 14.3% | -95% (active) | -74% (active) |  | -93.1% (active) | -4.84% (active) | -42.6% (active) | -21.5% (active) | -9.19% (active) | -34.9% (active) | -91.7% (active) | -85.4% (active) |  |
| CCN(CC)c1cc(C)c(Cc2c(OC)ccc3ccccc23)cc1C | 93.7% | 92.3% | 96.9% | 85% | 95.1% | 82.8% | 100% | 96.7% | 105% | 84.7% | 102% | 98.6% | 101% | 95.7% | 103% | 103% | 96.8% | 90.8% |  |
| COc1ccc(C(=O)N2N=C(c3ccc(F)cc3)CC2c2cn(-c3ccccc3)nc2-c2ccccc2)cc1 (configuration not stated) | 51% | 91.2% | 80% | 40.5% | 53.3% | 41.1% | 69.6% | 57% | 57.5% | 40.3% | 73.7% | 60.2% | 73.7% | 70.1% | 65.1% | 85.7% | 78.6% | 55% |  |
| C(=Nc1ccc(-c2ccc(N=Cc3ccccc3)cc2)cc1)c1ccccc1 | 101% | 97.4% | 103% | 101% | 116% | 93.8% | 104% | 117% | 118% | 95.4% | 94.6% | 88.2% | 113% | 105% | 99.2% | 107% | 109% | 104% |  |
| CCCCOc1nc2ccc(C)cc2cc1/C=C/C(=O)/C=C(O)/C=C/c1cc2cc(C)ccc2nc1OCCCC | 92% | 102% | 92% | 87.3% | 106% | 91.7% | 96.5% | 114% | 112% | 99.2% | 118% | 103% | 108% | 103% | 101% | 103% | 89.4% | 98.4% |  |
| Nc1c(N)c2ccccc2c2ccccc12 | 98.4% | 92.2% | 115% | 95% | 113% | 105% | 103% | 124% | 111% |  | 110% | 85.3% | 109% | 115% | 100% | 94.6% | 106% | 113% |  |
| C=CCCCCOc1cccc(/C=C2\N=C3SCCCN3C2=O)c1 | 102% | 94.3% | 84.6% | 94.5% | 103% | 93.2% | 95% | 101% | 108% | 91.5% | 115% | 88.6% | 114% | 110% | 96% | 104% | 112% | 103% |  |
| Cc1ccc(C)c(NC(=O)c2sc3c(=O)[nH]cnc3c2C)c1 | 93.4% | 106% | 103% | 80.8% | 81.9% | 74.6% | 89.9% | 83.3% | 108% | 29.6% | 62.6% | 97.4% | 90.1% | 101% | 73.3% | 94.2% | 94.5% | 57.8% |  |
| CCOC(OCC)c1cnc2nc(NC(C)=O)[nH]c(=O)c2n1 | 102% | 107% | 101% | 120% | 104% | 99.7% | 97.5% | 121% | 107% | 104% | 89.8% | 104% | 110% | 112% | 109% | 108% | 109% | 100% |  |
| CC(C)[C@@H]1C=C2CC[C@H]3[C@](C)(CN)CCC[C@]3(C)[C@H]2CC1 | 95.4% |  | -6.11% (active) | 59.8% | -69.7% (active) | 95.5% | 78% | -89.7% (active) | 44.1% | 17.5% | 60.2% | 61.3% | 87.9% | 43.4% | 54.8% | 102% | 104% | 89.3% | 86.7% |
| c1ccc2oc(-c3cnc4nonc4n3)cc2c1 | 94.8% |  | 87.7% | 84.7% | 95.8% | 96.4% | 103% | 103% | 114% | 103% | 105% | 87.9% | 112% | 99.7% | 103% | 101% | 99.2% | 106% |  |
| CCOC(=O)c1ccc(NC(=O)CSC(N)=O)cc1 | 95.8% |  | 112% | 113% | 101% | 98% | 86.6% | 98.3% | 114% | 103% | 145% | 95.9% | 129% | 110% | 101% | 96.4% | 107% | 94.8% | 72.8% |
| CN1C2CCC1/C(=C\c1ccc(F)cc1)C(=O)/C2=C/c1ccc(F)cc1 | 47.9% |  | 50.3% | 76.7% | 14.1% | 36.6% | 43.8% | 14.8% | 9.38% (active) | 16.2% | 61.7% | 53.7% | 66.2% | 63% | 72% | 73.6% | 25.8% | 41.2% | 34.4% |
| CC(C)CCSc1nc(-c2ccc(F)cc2)c(C#N)c(N2CCN(C)CC2)n1 | 91.5% |  | 87.8% | 85.2% | 88.8% |  | 65.6% | 84.6% | 94.4% | 62.7% | 97.4% | 53.3% | 78.8% | 83% | 101% | 93.1% | 64.1% | 94.7% | 59% |
| CC1=C(O)C(=O)CC1 | 96.3% |  | 103% | 120% | 109% | 88.8% | 105% | 116% | 112% | 106% | 104% | 108% | 102% | 110% | 94.9% | 111% | 97.4% | 105% | 115% |
